Results as given in the supplement of paper PMC10849652.
Of roughly 7,900 targets only a part is listed; those with a hit were picked by preference. About 0.6% of all pairs of compound and target were hits.

How the values were obtained:
Assay in all cases: log2 fold change, soluble protein after heating vs DMSO (PISA); higher = thermal stabilisation; K562 cells, 10 uM, 30 min; active = over 0.2 and 3.5 SD of the protein, either way, in both replicates (recomputed)
[1] = compound: C1=CC=C(C=C1)[C@H](COC2=CC3=C(C=C2)NC(=O)N3)NC(=O)C4=CC=CN(C4=O)CC5=CC(=C(C=C5)F)F
How it was run: (§1)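 Values are thermal stability changes relative to control samples and are taken from duplicates. They are stated as log2 fold changes. Before quantification by TMTpro 16plex LC-MS/MS with equalised channel sums, K562 cells at 2×10^6 cells/mL were treated with 10 μM compound for 30 min, heated in aliquots for 3 min across 48°C-58°C, pooled, extracted in PBS with 0.5% NP-40 at 4°C, and centrifuged at 21,000xg for 90 min to give the soluble supernatant.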

[2] = compound: CC1=C(SC2=C1C(=N[C@H](C3=NN=C(N32)C)CC(=O)N)C4=CC=C(C=C4)Cl)C
How it was run: as §1

[3] = compound: CC1=C2C(=CC=C1)N=C(N(C2=O)C3=CC=CC=C3C)CN4C=NC5=C(N=CN=C54)N
How it was run: as §1

[4] = compound: Cc1sc2c(c1C)C(c1ccc(Cl)cc1)=N[C@@H](CC(=O)OC(C)(C)C)c1nnc(C)n1-2
How it was run: as §1

[5] = compound: c1ccc([C@@H]2C[C@H]2NC2CCNCC2)cc1
How it was run: as §1

Measured: log2 fold change

IKZF1 isoform 2 (UniProt Q13422)
inactive: [1] 0.335 | [2] 0.217 | [3] 0.052 | [4] -0.026 | [5] 0.061

ILF2 (UniProt Q12905)
Chain of UniProt Q12905 (Q12905 whole entry, looked up): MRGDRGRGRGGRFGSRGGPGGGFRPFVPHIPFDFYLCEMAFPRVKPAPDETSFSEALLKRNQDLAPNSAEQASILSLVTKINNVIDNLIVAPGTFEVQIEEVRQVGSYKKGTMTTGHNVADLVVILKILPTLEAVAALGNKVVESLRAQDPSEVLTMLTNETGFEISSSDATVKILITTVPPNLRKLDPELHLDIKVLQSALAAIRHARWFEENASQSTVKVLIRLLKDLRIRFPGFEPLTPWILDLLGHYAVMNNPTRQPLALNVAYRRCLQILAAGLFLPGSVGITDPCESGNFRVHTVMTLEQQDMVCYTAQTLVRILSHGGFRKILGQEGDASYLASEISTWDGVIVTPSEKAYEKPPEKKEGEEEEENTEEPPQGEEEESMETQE
inactive: [1] 0.047 | [2] -0.078 | [3] -0.141 | [4] 0.14 | [5] 0.034

LUC7L (UniProt Q9NQ29)
inactive: [1] 0.011 | [2] -0.015 | [3] -0.011 | [4] 0 | [5] 0.027

KNTC1 (UniProt P50748)
inactive: [1] -0.079 | [2] 0.011 | [3] 0.106 | [4] -0.011 | [5] -0.008

MAGEA9 (UniProt P43362)
inactive: [1] 0.046 | [2] -0.03 | [3] 0.047 | [4] -0.055 | [5] -0.067

IL27RA (UniProt Q6UWB1)
inactive: [1] 0.021 | [2] 0.144 | [3] 0.002 | [4] 0.097 | [5] 0.096

IMMP1L (UniProt Q96LU5)
inactive: [1] 0.054 | [2] 0.045 | [3] 0.101 | [4] -0.021 | [5] 0.024

KMT2C isoform 3 (UniProt Q8NEZ4)
inactive: [1] 0.032 | [2] 0.04 | [3] 0.017 | [4] -0.076 | [5] -0.001

MAP3K7 (UniProt O43318)
inactive: [1] -0.085 | [2] 0.005 | [3] 0.11 | [4] 0.061 | [5] 0.023

LOX (UniProt P28300)
inactive: [1] -0.113

MAP1LC3B2 (UniProt A6NCE7)
inactive: [1] 0.015 | [2] 0.113 | [3] 0.021 | [4] -0.015 | [5] -0.073

MAPK8 isoform 3 (UniProt P45983)
inactive: [1] -0.007 | [2] 0.151 | [3] 0.072 | [4] 0.061 | [5] -0.055

KCTD2 (UniProt Q14681)
inactive: [1] 0.008 | [2] -0.01 | [3] 0.022 | [4] 0.195 | [5] 0.158

LMNB2 (UniProt Q03252)
inactive: [1] 0.04 | [2] 0.052 | [3] 0.062 | [4] -0.04 | [5] 0.053

KHDC4 (UniProt Q7Z7F0)
inactive: [1] -0.063 | [2] 0.129 | [3] 0.007 | [4] -0.061 | [5] -0.064

KRAS isoform 2 (UniProt P01116)
inactive: [1] -0.002 | [2] -0.065 | [3] 0.096 | [4] 0.005 | [5] 0.053

MAP3K20 (UniProt Q9NYL2)
inactive: [1] 0.02 | [2] -0.037 | [3] 0.017 | [4] 0.005 | [5] 0.022

IGFBP2 (UniProt P18065)
Chain of UniProt P18065 (P18065 whole entry, looked up): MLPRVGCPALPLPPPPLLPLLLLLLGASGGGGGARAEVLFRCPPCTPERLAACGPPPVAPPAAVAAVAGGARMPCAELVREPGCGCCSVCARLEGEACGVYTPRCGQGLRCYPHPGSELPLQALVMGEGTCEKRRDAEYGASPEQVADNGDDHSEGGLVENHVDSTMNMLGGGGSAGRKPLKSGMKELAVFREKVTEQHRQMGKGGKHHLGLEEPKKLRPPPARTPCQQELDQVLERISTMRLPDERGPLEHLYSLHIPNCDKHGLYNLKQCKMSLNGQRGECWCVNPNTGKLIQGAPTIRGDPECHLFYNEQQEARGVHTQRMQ
inactive: [1] -0.121 | [2] -0.101 | [3] 0.131 | [4] -0.295 | [5] 0.062

LDLR (UniProt P01130)
inactive: [1] -0.037 | [2] 0.014 | [3] 0.037 | [4] 0.022 | [5] 0.062

MAIP1 (UniProt Q8WWC4)
inactive: [1] 0.012 | [2] 0.075 | [3] 0.028 | [4] -0.026 | [5] 0.002

ILF3 (UniProt Q12906)
inactive: [1] 0.06

LAMP2 isoform 2 (UniProt P13473)
inactive: [1] 0.051 | [2] -0.015 | [3] 0.04 | [4] 0.052 | [5] 0.007

LMBRD1 (UniProt Q9NUN5)
Chain of UniProt Q9NUN5 (Q9NUN5 whole entry, looked up): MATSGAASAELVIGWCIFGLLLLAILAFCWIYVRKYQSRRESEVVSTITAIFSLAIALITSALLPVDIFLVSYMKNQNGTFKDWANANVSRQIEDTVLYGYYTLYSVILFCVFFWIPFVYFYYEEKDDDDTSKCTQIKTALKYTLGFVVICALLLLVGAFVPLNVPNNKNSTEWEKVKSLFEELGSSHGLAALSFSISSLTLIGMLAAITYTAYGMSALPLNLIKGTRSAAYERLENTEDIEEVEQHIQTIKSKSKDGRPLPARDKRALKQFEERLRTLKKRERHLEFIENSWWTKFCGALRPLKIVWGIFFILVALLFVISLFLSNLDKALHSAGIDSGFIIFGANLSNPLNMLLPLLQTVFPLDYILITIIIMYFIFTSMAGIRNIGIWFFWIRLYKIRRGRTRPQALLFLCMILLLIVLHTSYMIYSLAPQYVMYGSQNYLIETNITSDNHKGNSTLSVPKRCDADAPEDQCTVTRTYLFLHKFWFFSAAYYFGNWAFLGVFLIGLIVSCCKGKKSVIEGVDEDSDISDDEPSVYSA
inactive: [1] 0.013 | [2] 0.099 | [3] 0.143 | [4] -0.178 | [5] 0.039

LDLRAP1 (UniProt Q5SW96)
inactive: [1] 0.055

KIF21A isoform 4 (UniProt Q7Z4S6)
inactive: [1] -0.003 | [2] -0.024 | [3] 0.061 | [4] -0.077 | [5] 0.014

LDAH isoform 2 (UniProt Q9H6V9)
Chain of UniProt Q9H6V9 (Q9H6V9 whole entry, looked up): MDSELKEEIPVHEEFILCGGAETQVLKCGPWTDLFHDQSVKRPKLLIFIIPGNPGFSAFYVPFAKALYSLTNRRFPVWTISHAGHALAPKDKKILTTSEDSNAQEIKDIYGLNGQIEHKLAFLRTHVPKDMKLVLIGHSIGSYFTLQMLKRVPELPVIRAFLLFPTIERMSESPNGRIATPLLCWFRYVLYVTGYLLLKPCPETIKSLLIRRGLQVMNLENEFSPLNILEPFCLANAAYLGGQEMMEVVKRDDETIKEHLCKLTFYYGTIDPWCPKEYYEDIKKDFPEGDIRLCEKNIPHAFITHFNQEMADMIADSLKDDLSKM
inactive: [1] -0.125 | [2] 0.019 | [3] 0.086 | [4] 0.174 | [5] -0.059

MAP4 isoform 5 (UniProt P27816)
inactive: [1] 0.077

LMNB1 (UniProt P20700)
Chain of UniProt P20700 (P20700 whole entry, looked up): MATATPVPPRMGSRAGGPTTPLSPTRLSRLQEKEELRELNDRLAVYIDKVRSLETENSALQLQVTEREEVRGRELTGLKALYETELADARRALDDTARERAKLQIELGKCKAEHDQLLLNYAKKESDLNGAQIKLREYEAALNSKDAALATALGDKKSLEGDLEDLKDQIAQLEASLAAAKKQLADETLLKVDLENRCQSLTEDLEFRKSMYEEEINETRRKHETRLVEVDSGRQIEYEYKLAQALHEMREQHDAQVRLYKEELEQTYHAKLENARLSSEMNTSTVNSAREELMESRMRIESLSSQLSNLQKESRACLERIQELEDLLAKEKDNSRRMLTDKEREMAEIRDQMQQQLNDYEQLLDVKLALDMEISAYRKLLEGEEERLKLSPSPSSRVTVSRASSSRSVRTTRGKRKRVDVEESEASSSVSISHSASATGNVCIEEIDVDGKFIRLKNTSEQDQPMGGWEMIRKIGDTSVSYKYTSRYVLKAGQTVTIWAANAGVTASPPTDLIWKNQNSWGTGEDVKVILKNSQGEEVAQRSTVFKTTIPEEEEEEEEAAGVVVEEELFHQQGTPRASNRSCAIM
inactive: [1] 0.08 | [2] -0.005 | [3] -0.009 | [4] -0.018 | [5] 0.042

MIF (UniProt P14174)
Chain of UniProt P14174 (P14174 whole entry, looked up): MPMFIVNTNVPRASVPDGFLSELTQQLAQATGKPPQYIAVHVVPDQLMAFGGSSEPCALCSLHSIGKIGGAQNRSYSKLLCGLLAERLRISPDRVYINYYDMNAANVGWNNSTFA
inactive: [1] -0.101 | [2] 0.016 | [3] 0.015 | [4] -0.083 | [5] 0.004

LRPPRC (UniProt P42704)
inactive: [1] -0.312 | [2] -0.059 | [3] 0.257 | [4] -0.031 | [5] -0.05

MAP2K1 (UniProt Q02750)
Chain of UniProt Q02750 (Q02750 whole entry, looked up): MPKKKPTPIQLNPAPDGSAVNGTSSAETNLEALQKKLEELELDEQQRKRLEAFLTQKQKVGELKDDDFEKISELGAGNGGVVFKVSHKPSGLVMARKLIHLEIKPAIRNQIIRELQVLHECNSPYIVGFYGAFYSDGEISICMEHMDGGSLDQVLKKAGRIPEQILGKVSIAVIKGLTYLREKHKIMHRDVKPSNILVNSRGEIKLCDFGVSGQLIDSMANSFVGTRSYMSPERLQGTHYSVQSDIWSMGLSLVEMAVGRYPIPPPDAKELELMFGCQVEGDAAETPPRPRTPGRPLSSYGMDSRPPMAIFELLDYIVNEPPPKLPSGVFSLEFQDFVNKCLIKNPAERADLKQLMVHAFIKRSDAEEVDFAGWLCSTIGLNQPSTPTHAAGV
inactive: [1] -0.01 | [2] 0.033 | [3] 0.099 | [4] -0.015 | [5] 0

LPIN3 isoform 2 (UniProt Q9BQK8)
Chain of UniProt Q9BQK8 (Q9BQK8 whole entry, looked up): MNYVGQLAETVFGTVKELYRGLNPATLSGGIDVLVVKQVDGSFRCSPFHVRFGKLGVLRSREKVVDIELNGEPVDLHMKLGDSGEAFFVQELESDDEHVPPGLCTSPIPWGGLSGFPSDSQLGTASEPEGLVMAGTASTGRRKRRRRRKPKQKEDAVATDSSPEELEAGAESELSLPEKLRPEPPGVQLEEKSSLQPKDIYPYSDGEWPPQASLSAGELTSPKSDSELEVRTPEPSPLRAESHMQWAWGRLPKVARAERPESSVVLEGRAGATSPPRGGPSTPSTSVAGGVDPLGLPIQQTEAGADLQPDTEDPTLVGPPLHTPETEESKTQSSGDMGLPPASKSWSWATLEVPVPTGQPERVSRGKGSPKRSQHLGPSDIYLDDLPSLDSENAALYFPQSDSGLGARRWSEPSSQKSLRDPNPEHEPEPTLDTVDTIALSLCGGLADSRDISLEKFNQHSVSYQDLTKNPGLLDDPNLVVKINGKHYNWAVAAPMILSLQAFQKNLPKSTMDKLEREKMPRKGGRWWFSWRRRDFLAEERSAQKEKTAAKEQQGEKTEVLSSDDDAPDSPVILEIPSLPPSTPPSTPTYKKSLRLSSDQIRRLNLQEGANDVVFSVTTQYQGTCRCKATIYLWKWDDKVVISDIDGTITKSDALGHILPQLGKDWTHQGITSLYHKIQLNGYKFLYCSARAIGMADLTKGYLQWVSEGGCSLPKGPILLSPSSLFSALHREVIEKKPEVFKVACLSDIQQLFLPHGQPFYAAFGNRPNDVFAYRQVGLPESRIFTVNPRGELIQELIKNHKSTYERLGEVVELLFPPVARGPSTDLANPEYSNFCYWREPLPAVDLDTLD
inactive: [1] -0.047 | [2] 0.066 | [3] 0.075 | [4] -0.138 | [5] -0.044

MIER1 isoform 12 (UniProt Q8N108)
inactive: [1] -0.012 | [2] 0.073 | [3] 0.059 | [4] 0.016 | [5] 0.02

INTS7 (UniProt Q9NVH2)
inactive: [1] -0.005 | [2] 0.086 | [3] 0.001 | [4] -0.085 | [5] -0.054

KDM1A isoform 2 (UniProt O60341)
active: [5] 1.73
inactive: [1] -0.05 | [2] 0 | [3] 0.087 | [4] -0.019

ILVBL (UniProt A1L0T0)
inactive: [1] -0.016 | [3] 0.075 | [4] -0.067 | [5] -0.127
active: [2] 0.371

INPP5B (UniProt P32019)
inactive: [1] -0.067 | [2] 0.056 | [3] 0.024 | [4] 0.086 | [5] -0.035

KDM3B (UniProt Q7LBC6)
inactive: [1] -0.013 | [2] 0.026 | [3] 0.08 | [4] 0.038 | [5] 0.071

MFN2 (UniProt O95140)
inactive: [1] 0.01 | [2] 0.038 | [3] 0.013 | [4] -0.026 | [5] 0.001

INPP1 (UniProt P49441)
Chain of UniProt P49441 (P49441 whole entry, looked up): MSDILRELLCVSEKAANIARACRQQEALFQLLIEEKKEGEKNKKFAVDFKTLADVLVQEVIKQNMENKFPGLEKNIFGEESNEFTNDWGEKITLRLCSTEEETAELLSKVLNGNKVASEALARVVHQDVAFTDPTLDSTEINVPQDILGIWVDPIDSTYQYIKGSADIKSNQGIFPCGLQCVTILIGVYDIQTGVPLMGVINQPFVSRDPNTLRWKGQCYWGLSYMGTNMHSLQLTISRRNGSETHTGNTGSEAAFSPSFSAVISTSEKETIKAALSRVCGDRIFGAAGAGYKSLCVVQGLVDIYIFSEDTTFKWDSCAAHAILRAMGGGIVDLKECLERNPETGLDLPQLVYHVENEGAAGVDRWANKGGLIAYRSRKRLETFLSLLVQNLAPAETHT
inactive: [1] -0.017 | [2] -0.002 | [3] 0.125 | [4] -0.002 | [5] 0.01

KPNA1 (UniProt P52294)
inactive: [1] -0.03 | [2] -0.049 | [3] 0.079 | [4] -0.003 | [5] -0.001

IGF2BP2 (UniProt Q9Y6M1)
inactive: [1] 0.122 | [2] -0.271 | [3] -0.038 | [4] 0.25 | [5] 0.019

MED25 isoform 3 (UniProt Q71SY5)
inactive: [1] -0.12 | [2] 0.06 | [3] -0.14 | [4] -0.128 | [5] -0.257

MFN1 (UniProt Q8IWA4)
inactive: [1] 0.058 | [2] 0.042 | [3] 0.05 | [4] 0.07 | [5] -0.01

LARP1 (UniProt Q6PKG0)
inactive: [1] 0.002 | [2] -0.046 | [3] -0.046 | [4] 0.151 | [5] -0.002

MIEN1 (UniProt Q9BRT3)
inactive: [1] 0.035 | [2] 0.101 | [3] 0.014 | [4] -0.097 | [5] 0.019

LIAS (UniProt O43766)
inactive: [1] 0.001 | [2] -0.042 | [3] 0.008 | [4] 0.049 | [5] 0.05

KHDRBS1 (UniProt Q07666)
inactive: [1] -0.038 | [2] -0.018 | [3] -0.025 | [4] 0.055 | [5] -0.021

KIF3A (UniProt Q9Y496)
inactive: [1] 0.027 | [2] 0.039 | [3] 0.054 | [4] 0.049 | [5] 0.002

JMJD6 isoform 3 (UniProt Q6NYC1)
inactive: [1] -0.004 | [2] 0.046 | [3] 0.055 | [4] 0.006 | [5] 0.097

LMBR1 isoform 3 (UniProt Q8WVP7)
Chain of UniProt Q8WVP7 (Q8WVP7 whole entry, looked up): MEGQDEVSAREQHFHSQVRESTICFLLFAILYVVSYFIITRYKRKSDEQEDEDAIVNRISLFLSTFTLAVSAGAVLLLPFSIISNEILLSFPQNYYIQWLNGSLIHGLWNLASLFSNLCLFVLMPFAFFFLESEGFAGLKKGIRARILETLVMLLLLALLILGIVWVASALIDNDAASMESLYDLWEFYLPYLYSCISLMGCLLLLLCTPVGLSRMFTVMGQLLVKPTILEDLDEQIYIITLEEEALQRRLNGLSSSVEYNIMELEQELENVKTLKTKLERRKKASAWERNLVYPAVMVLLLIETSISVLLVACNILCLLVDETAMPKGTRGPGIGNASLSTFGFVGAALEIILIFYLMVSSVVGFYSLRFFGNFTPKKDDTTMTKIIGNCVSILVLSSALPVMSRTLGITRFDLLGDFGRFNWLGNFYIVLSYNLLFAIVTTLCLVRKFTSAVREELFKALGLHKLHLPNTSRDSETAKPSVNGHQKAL
inactive: [1] -0.194 | [2] 0.147 | [3] -0.134 | [4] -0.349 | [5] 0.078

LBR (UniProt Q14739)
inactive: [1] -0.105 | [2] 0.051 | [3] 0.011 | [4] -0.054 | [5] -0.005

KTN1 (UniProt Q86UP2)
inactive: [1] 0.005 | [2] -0.012 | [3] 0.019 | [4] 0.036 | [5] 0.001

LTO1 (UniProt Q8WV07)
Chain of UniProt Q8WV07 (Q8WV07 whole entry, looked up): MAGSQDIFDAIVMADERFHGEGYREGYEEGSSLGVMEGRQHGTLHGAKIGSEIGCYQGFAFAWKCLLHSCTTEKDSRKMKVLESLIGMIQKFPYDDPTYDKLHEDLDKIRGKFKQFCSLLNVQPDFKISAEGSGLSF
inactive: [1] 0.054 | [2] -0.02 | [3] 0.142 | [4] -0.062 | [5] 0.03

MCL1 (UniProt Q07820)
Chain of UniProt Q07820 (Q07820 whole entry, looked up): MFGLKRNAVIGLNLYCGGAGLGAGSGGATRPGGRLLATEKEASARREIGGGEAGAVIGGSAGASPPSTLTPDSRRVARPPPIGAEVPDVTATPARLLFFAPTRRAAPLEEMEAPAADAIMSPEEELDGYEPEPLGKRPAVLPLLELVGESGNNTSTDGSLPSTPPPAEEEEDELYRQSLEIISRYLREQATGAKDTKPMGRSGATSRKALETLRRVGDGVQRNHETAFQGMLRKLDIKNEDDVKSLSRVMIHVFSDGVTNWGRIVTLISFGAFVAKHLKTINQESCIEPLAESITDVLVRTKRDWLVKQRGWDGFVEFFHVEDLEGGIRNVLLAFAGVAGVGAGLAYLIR
inactive: [1] -0.013 | [2] 0.125 | [3] 0.135 | [4] 0.057 | [5] 0.073
